Assay outcomes deposited in PubChem by several laboratories.
Rows were chosen to be rich in hits. Some 5.4% of all compounds tested hit in one or more screens of this group.
MIN6 prolif: inducers of beta-cell replication in MIN6 cells | proliferation, % at 10 µM | 330,000 compounds, 0.29% hits | MIN6 cells proliferation, ATPlite luminescence, 48 h; cells starved in 0.2% serum; 100% = growth in 10% serum;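 active = compounds whose signal lies at least 3.5 SD above the mean of all wells on their plate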
SMARCA2 activ: increases SMARCA2 function in MMTV reporter cells. activation, % at 9.1 µM. 370,000 compounds, 1% hits. MG213 cells, MMTV-luciferase reporter, dexamethasone, overnight; in the data active = activation above about 7.8%
PfM18AAP inh: blocks P. falciparum M18 aspartyl aminopeptidase. recombinant PfM18AAP, H-Glu-NHMec fluorogenic cleavage. inhibition, % at 7.35 µM. 290,000 compounds, 1.2% hits;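 active = inhibition above the campaign mean inhibition over all tested compounds plus 3 SD, cut at about 28% in these data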
GASC-1 inh: blocks human GASC-1 demethylase activity | inhibition, % at 2.35 µM | Q9H3R0 | 330,000 compounds, 0.069% hits | AID 2099 | GST-JMJD2C(1-420) H3K9me3 demethylation, DELFIA europium;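 active = more than half of a compound's replicate wells show inhibition beyond 50%, single wells judged on their own value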;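 also: signal counts dimethyl H3K9 product captured on neutravidin plate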
Target sequence (Q9H3R0 1-420 limits assumed): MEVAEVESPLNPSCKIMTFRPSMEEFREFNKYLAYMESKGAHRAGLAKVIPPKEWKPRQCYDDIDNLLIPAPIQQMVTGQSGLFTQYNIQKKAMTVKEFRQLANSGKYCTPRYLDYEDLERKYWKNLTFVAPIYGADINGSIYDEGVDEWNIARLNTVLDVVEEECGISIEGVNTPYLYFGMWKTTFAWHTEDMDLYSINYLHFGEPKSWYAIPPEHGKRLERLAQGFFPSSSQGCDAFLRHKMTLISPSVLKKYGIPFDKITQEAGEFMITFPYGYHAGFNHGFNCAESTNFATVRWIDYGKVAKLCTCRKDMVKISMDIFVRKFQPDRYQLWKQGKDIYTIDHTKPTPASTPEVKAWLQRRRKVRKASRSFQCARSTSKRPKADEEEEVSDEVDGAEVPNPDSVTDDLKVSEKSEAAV
ALR inh: inhibitors of human sulfhydryl oxidase ALR | P55789 | AID 485317 | 290,000 compounds, 3.8% hits | inhibition, % (no concentration beside the values) | purified ALR, DTT oxidation, H2O2 HRP-luminol luminescence;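 active = mean replicate inhibition above about 79%, with every replicate also reaching it, limit read from the data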
Target sequence (P55789 whole entry, looked up): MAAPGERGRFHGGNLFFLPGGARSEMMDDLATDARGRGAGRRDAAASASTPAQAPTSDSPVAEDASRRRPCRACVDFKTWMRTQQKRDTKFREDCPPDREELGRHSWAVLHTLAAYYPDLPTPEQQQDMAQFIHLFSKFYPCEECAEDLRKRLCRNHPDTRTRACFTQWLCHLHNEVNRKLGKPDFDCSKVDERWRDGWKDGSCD
Granule exo inh: blocks lytic granule exocytosis. TALL-104 LAMP-1 surface exposure, flow cytometry; cells stimulated with thapsigargin and PMA. inhibition, % at 10 µM. 360,000 compounds, 0.66% hits;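 active = inhibition above about 55%, limit read from the data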
Large screens that a line does not name were inactive.

O=C(NCCc1ccccc1Cl)[C@@H]1CCCN1C(=O)[C@@H](NS(=O)(=O)c1ccc(F)cc1F)C1CCCCC1	none (no result: MIN6 prolif, PfM18AAP inh, GASC-1 inh, ALR inh, Granule exo inh)
CCC(/C=N/NC(=O)C(N)=O)CC	ALR inh 98
O=C(NCc1n[nH]c(=S)n1-c1ccc(Cl)c(Cl)c1)c1ccc(S(=O)(=O)N2CCCCC2)cc1	ALR inh 89
CCOC(=O)[C@@]12CCCC=C1N(CCc1ccc(Cl)cc1)C(=O)[C@H]2CC(=O)NCCCCc1ccccc1	none (no result: MIN6 prolif, PfM18AAP inh, GASC-1 inh, ALR inh, Granule exo inh)
O=C(N/N=C/c1c(O)ccc2ccccc12)c1cccnc1	PfM18AAP inh 31
COC(=O)[C@]12C[C@H](CC(=O)N3CCC(c4ccccc4)CC3)C(=O)N(Cc3ccco3)C1=C[C@H](C(C)(C)C)O[C@@H]2C	none (no result: MIN6 prolif, PfM18AAP inh, GASC-1 inh, ALR inh, Granule exo inh)
C=CCn1c(SCC(N)=O)nnc1-c1cc(Br)ccc1O	ALR inh 97
CCOC(=O)C1=CCN(S(=O)(=O)c2ccc(F)cc2)C1c1ccc(Cl)cc1 (configuration not stated)	none (no result: MIN6 prolif, PfM18AAP inh, GASC-1 inh, ALR inh, Granule exo inh)
COc1ccc(S(=O)(=O)N2Cc3ccccc3CC2C(=O)Nc2ccc(O)cc2)cc1OC (configuration not stated)	ALR inh 95.3
COC(=O)CSc1nc2sc3c(c2c(=O)n1C1CCCCC1)CCN(C)C3	ALR inh 92 (no result: SMARCA2 activ, Granule exo inh)
Cc1[nH]c2ccccc2c1-c1csc(NC(=O)CN2CCOCC2)n1	none
COc1ccc(-n2c(SCC(=O)Nc3ccccc3C)nc(O)c(Cc3ccccc3)c2=O)cc1	ALR inh 88.3
C/C(=N\NC(=O)c1c(C)nc2ccccn12)c1ccc(N2CCOCC2)cc1	ALR inh 87
CC(=O)N1CCC(=NNc2nc3ccccc3s2)CC1	ALR inh inconclusive
Cc1cnc(CNC(=O)c2csc([C@@H]3O[C@H](CO)[C@H](O)[C@H](O)[C@H]3O)n2)cn1	none (no result: MIN6 prolif, PfM18AAP inh, GASC-1 inh, ALR inh)
O=C(NCCCN1CCN(c2cccc(Cl)c2)CC1)C1(S(=O)(=O)c2ccc(Cl)cc2)CC1	none (no result: ALR inh)
COC(=O)C1CN(Cc2ccccc2)CCS(=O)(=O)N1Cc1ccccc1 (configuration not stated)	none (no result: MIN6 prolif, PfM18AAP inh, GASC-1 inh, ALR inh, Granule exo inh)
COc1ccccc1C(=O)NCCC(=O)N1CCCCC1	none
O=Cc1c(Sc2ccccn2)nc2ccccn2c1=O	ALR inh 97
Cc1ccc2nc(C)cc(Nc3ccc([N+](=O)[O-])cc3)c2c1	Granule exo inh 83 (no result: MIN6 prolif)
CCC(=O)NC(C)C(c1cccs1)N1CCN(c2ccccc2)CC1 (configuration not stated)	ALR inh 98.9
Nc1ccc(Oc2cccc(Oc3ccc(N)cc3)c2)cc1	ALR inh 99.8
Nc1nnc(N2CCc3ccccc32)s1	ALR inh 99
CCCCN1C2=NC(c3ccccc3)CN2c2ccccc21 (configuration not stated)	ALR inh 93 (no result: PfM18AAP inh)
Cc1oc(-c2ccc(Cl)cc2)nc1CS(=O)CC(=O)NCCN1CCCCCC1 (configuration not stated)	ALR inh 99
CN(C)c1ccc(C=Nc2cnn(C)c2C(N)=O)cc1	ALR inh 98 (no result: GASC-1 inh)
CN(Cc1cccnc1)C(=O)c1ccc2nc(Cc3ccccc3F)oc2c1	ALR inh 97
CC(=O)c1ccc(-c2ccc(C(=O)NC3CC(C)(C)NC(C)(C)C3)o2)cc1	ALR inh 98.0 (no result: PfM18AAP inh)
COc1cc(-c2cnc3c(NC=O)cc(-c4ccsc4)cn23)cc(OC)c1OC	none (no result: MIN6 prolif, PfM18AAP inh, GASC-1 inh, ALR inh)
CC(=O)C1=C(C)N(CC(C)C)C(=S)NC1c1cccc(Cl)c1 (configuration not stated)	none (no result: MIN6 prolif, PfM18AAP inh, GASC-1 inh, ALR inh, Granule exo inh)
COC(=O)[C@]12C[C@H](CC(=O)NCc3cccs3)C(=O)N(Cc3ccccc3)C1=C[C@H](C1CCCC1)O[C@@H]2C	none (no result: MIN6 prolif, PfM18AAP inh, GASC-1 inh, ALR inh, Granule exo inh)
COc1ccc(-c2cc(C(F)(F)F)c3c(=O)n(-c4ccccc4)[nH]c3n2)cc1	ALR inh 99 (no result: SMARCA2 activ)
CC(=O)CC[C@H]1CC[C@]2(CCCN(C(=O)c3ccno3)C2)O1	none (no result: MIN6 prolif, PfM18AAP inh, GASC-1 inh, ALR inh, Granule exo inh)
O=C(O)/C(=C\c1ccco1)NC(=O)c1ccccc1	ALR inh 97
NC(=O)c1ncn([C@@H]2O[C@H](C(=O)N[C@H](Cc3c[nH]c4ccccc34)C(=O)N3CCN(C(=O)N4CCCCC4)CC3)[C@@H](O)[C@H]2O)n1	none (no result: MIN6 prolif, PfM18AAP inh, GASC-1 inh, ALR inh, Granule exo inh)
COc1ccc(/C=C/C(=O)NC(=S)NNC(=O)Cc2cccs2)cc1OC	none
CCOC(=O)c1ccc(NC(=O)CSc2nc3c(c(=O)n2-c2ccccc2OC)SCC3)cc1	ALR inh 99 (no result: PfM18AAP inh)
O=C(CCN1C(=O)S/C(=C\c2ccccc2)C1=O)N1CCCCC1	none
CCOC(=O)[C@@]12CN(C(=O)OC(C)(C)C)CC=C1N(Cc1ccc(OC)cc1)C(=O)[C@H]2CC(=O)N1CCN(C(=O)c2ccco2)CC1	none (no result: MIN6 prolif, PfM18AAP inh, GASC-1 inh, ALR inh, Granule exo inh)
COC(=O)c1ccc(/C=C(\C#N)C(=O)NC(C)c2ccccc2)cc1 (configuration not stated)	ALR inh 87
COc1ccccc1CCn1cnc(-c2ccccc2OC)c1CC(C)C	none (no result: MIN6 prolif, PfM18AAP inh, GASC-1 inh, ALR inh, Granule exo inh)
COC(=O)[C@]12C[C@H](CC(=O)NCCCN3CCCC3=O)C(=O)N(Cc3cccc4ccccc34)C1=C[C@H](COCc1ccccc1)O[C@@H]2C	none (no result: MIN6 prolif, PfM18AAP inh, GASC-1 inh, ALR inh, Granule exo inh)
C=CCn1c(SCC(=O)Nc2nc(C)cs2)nnc1C(CO)NC(=O)c1ccccc1 (configuration not stated)	ALR inh 85
CCn1c(Cc2cccs2)nnc1SCC(=O)Nc1ccc(OCc2ccccc2)cc1	none (no result: MIN6 prolif, PfM18AAP inh, GASC-1 inh, ALR inh, Granule exo inh)
CC(C)(C)NC(=O)NC(=O)CN1CCN(c2ccc(O)cc2)CC1	ALR inh 94
COc1ccc(CCNC(=O)CSc2ncn[nH]2)cc1	none
CCOc1cc(CNc2ccc(N3CCOCC3)cc2)cc(Br)c1OCC	ALR inh 99
CC1(C(=O)N2CCC(Oc3cccnc3)CC2)CC1	none (no result: MIN6 prolif, PfM18AAP inh, GASC-1 inh, ALR inh, Granule exo inh)
Oc1c(C=C2N=c3ccccc3=N2)sc(=S)n1-c1ccc2ccccc2c1	Granule exo inh 59
O=C1NC(c2ccc(Cl)cc2)Oc2ccccc21 (configuration not stated)	none
Cc1ccc(-c2cc(C(=O)NN=Cc3ccc(N(C)C)cc3)[nH]n2)cc1C	none (no result: MIN6 prolif, PfM18AAP inh, GASC-1 inh, ALR inh, Granule exo inh)
Cc1ccc(SCc2c(C(=O)N/N=C/c3ccccc3)nnn2-c2nonc2N)cc1	Granule exo inh 85
Cc1cc(C)cc([C@H]2C[C@]34CN(Cc5ccccc5)S(=O)(=O)[C@H]3C[C@H]2O4)c1	none (no result: MIN6 prolif, PfM18AAP inh, GASC-1 inh, ALR inh, Granule exo inh)
N#Cc1cc(C(=O)c2ccccc2O)cn(-c2nccs2)c1=O	ALR inh 97 (no result: MIN6 prolif)
Oc1ccc(-c2[nH]ncc2-c2cnn(-c3ccccc3)c2)c(O)c1	ALR inh 98
O=Cc1c(SCCO)nc2ccccn2c1=O	none
CCn1nc(C)cc1C(=O)Sc1ccc(C)cc1	ALR inh 98
S=c1[nH]nc(Nc2cccc(Cl)c2)s1	ALR inh 99
CC1CC(C)CN(CCCNC(=O)c2cc3c(s2)-c2ccccc2OC3)C1 (configuration not stated)	none
Cc1ccc(/C=C2\SC(N3CCCC3)=NC2=O)cc1	none (no result: ALR inh, Granule exo inh)
CN(c1nnc(N)s1)C1CCCCC1	ALR inh 99
O=C(NC1CCCCN(Cc2cccc(Cl)c2)C1=O)c1c(F)cccc1F (configuration not stated)	none (no result: MIN6 prolif, PfM18AAP inh, GASC-1 inh, ALR inh, Granule exo inh)
CCCCNC(=S)NNC(=O)c1sccc1C	none (no result: SMARCA2 activ)
O=C(O)c1cc(N/N=C/c2ccc(OCc3ccccc3)cc2)ccc1Cl	ALR inh 97
COc1ccc(NC(=O)CSc2nnc(C3CCCCC3)n2-c2ccccc2)cc1	none
